Measurements taken from PubChem BioAssay AID1645855 (Buhrlage Lab, Dana-Farber Cancer Institute and Novartis …, 2021).
The campaign covered roughly 47,000 compounds. About 3,100 (6.6%) were called active. Shown is part of a subset that was picked to be rich in actives. A number with no mark means an inactive call. No stated cut-off is given here; in the data, active means inhibition above about 30%; inactive means the rest.

Target: Ubiquitin carboxyl-terminal hydrolase 17-like protein 5 (Homo sapiens) (UniProt A8MUK1)
Sequence (A8MUK1 whole entry, looked up): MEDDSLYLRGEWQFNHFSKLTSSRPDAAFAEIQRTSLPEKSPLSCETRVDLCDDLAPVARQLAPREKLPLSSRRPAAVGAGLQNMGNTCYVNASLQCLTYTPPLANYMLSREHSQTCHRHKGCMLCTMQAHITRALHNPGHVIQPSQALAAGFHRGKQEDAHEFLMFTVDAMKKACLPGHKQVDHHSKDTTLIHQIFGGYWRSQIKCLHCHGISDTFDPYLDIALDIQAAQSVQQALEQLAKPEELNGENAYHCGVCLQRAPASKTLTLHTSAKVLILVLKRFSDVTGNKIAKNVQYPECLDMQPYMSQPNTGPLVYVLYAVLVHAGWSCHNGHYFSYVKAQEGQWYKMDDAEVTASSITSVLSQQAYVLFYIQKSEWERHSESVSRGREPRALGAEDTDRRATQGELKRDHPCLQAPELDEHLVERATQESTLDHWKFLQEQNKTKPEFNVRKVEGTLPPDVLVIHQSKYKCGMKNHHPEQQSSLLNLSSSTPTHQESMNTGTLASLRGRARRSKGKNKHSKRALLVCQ
Assay: blocks human USP17 ubiquitin-rhodamine cleavage (AID 1645855)
Settings: purified USP17, Ub-rhodamine cleavage fluorescence, 3 h; at 50 µM; stronger effect = higher value

SMILES | inhibition
N#Cc1ccccc1OCC(=O)Nc1ccc(-c2cn3ccsc3n2)cc1 | 46.9% (active)
CCC1(c2ccccc2)NC(=O)N(CC(=O)Nc2ccc(C)c([N+](=O)[O-])c2)C1=O (stereo unspecified) | -6.64%
CN1CC(=O)N(C2CCCNC2)Cc2c(NC3CCc4ccccc43)ncnc21 (stereo unspecified) | 50.3% (active)
CC(C)=CCc1cc(O)ccc1O | 4.38%
CCc1ccc(-n2c(=O)c3ccccc3n(CC(=O)NCCC3=CCCCC3)c2=O)cc1 | 64.3% (active)
CCn1nccc1C1CCCN1C(=O)Nc1ccc(Cl)cc1 (stereo unspecified) | 1.51%
O=C(CN1C(=O)c2cccnc2Sc2ccccc21)Nc1ccc(F)cc1F | -19.9%
Cc1ccc(C)c(S(=O)(=O)N2CCC(c3nc(C(=O)N(C)C)c(C)o3)CC2)c1 | -7.71%
CCCC(=O)N1CCC(c2cc(=O)[nH]c(-c3ccccn3)n2)C1 (stereo unspecified) | -51.9%
O=CN1c2ccccc2NC(=O)CC1c1ccccc1 (stereo unspecified) | -3.98%
COc1ccc(CNC(=O)CCc2c(C)nn(-c3cc(N(C)C)ncn3)c2C)cc1 | -0.38%
O=C(O)c1c2c(nc3ccccc13)/C(=C/c1ccc(F)cc1)CCC2 | 4.5%
O=C(c1sc2cnccc2c1-n1cccc1)N1CCc2ccccc2C1 | 8.13%
Cn1nc(C(=O)Nc2ccc(F)cc2)c(=O)c2ccccc21 | 32.8% (active)
COC(=O)c1ccc(NC(=O)CSc2nnc(C(C)Oc3ccccc3)n2C)cc1 (stereo unspecified) | 5.22%
CCN1CCN(S(=O)(=O)c2ccc3c(c2)CC(C)N3C(=O)C2CC2)CC1 (stereo unspecified) | 2.74%
O=C(c1ccco1)[C@@H]1[C@@H]2C(=O)N(c3cccc([N+](=O)[O-])c3)C(=O)[C@@H]2C2c3ccccc3C=CN21 (stereo partly specified) | -7.36%
O=C(NCc1ccc2c(c1)OCO2)C1=CCN(Cc2ccccc2)CC1 | -28.1%
COCCN1C[C@@]23CN(C(=O)NCc4ccccc4)C[C@@H](C[C@@H]2S1(=O)=O)O3 | 12.1%

SMILES | inhibition
Cc1c(Cl)c([N+](=O)[O-])nn1CCCC(=O)NC(C)c1ccccc1 (stereo unspecified) | -29.5%
CCC(=O)c1ccc(OCC(=O)Nc2ccc3c(c2)CCC3)cc1 | 4.25%
O=C(c1ccc(Br)o1)N(Cc1cccc(F)c1)c1ccccn1 | 12.8%
Cc1ccc(NS(=O)(=O)c2cc3n(c2)CCCNC3=O)c(F)c1 | -11.3%
COc1ccccc1Cn1cnc2c([nH]c3cc(OC)c(OC)cc32)c1=O | 58% (active)
Cc1nn(-c2cccc(F)c2)c2c1c(C)c(CCC(=O)NCc1ccccn1)c(=O)n2C | 32.6% (active)
COc1ccc(CCNC(=O)CCCn2c(=O)c3ccccc3n(CC(=O)OCc3ccccc3)c2=O)cc1OC | 40.5% (active)
Cc1cc(=O)n(CC(=O)Nc2ccc(F)cc2C)c(N2CCCC2)n1 | 16.9%
Cc1nn(-c2ccc(F)cc2)c(C)c1S(=O)(=O)NCc1ccc2c(c1)OCO2 | -23%
O=C(Nc1ccc(-c2nc3cccnc3s2)cc1)C(c1ccccc1)c1ccccc1 | -146%
CC1(C(=O)NC2CCCC2)Cn2c(cc3ccccc32)C(=O)N1c1ccc(F)cc1 (stereo unspecified) | 62.5% (active)
Cc1nn(-c2ccccc2)c(C)c1S(=O)(=O)N1CCCCC1 | 3.01%
FC(F)(F)Oc1ccc2[nH]c3c(c2c1)CNCC3 | 7.52%
CC(NC(=O)c1ccc2c(c1)OCCO2)c1ccc2c(c1)OCCCO2 (stereo unspecified) | -21.9%
COc1ccc(-c2noc(C3(c4ccccc4)CCOCC3)n2)cc1 | 19.3%
Cc1ccc(-c2noc(-c3cccc(OCC(=O)N(C)C)c3)n2)cc1 | 50.7% (active)
Cn1c(CCNC(=O)c2ccc(C(C)(C)C)cc2)nc2cccnc21 | -167%
Cc1ccc(C(=O)N2CCCC(c3nnc(-c4ccccc4)o3)C2)cc1F (stereo unspecified) | -2.67%
Cc1c(Cl)cccc1NC(=O)CCn1cnc2ccccc2c1=O | 55.3% (active)

SMILES | inhibition
COc1cccc(NC(=O)N2C[C@H]3CN(C(C)C)CC[C@H]32)c1 | -122%
O=C(Nc1ccc(Cl)cc1F)c1cc(-c2ccccn2)n[nH]1 | 83.2% (active)
CC(=O)N1CC2(CCN(C(=O)c3ccncc3)CC2)Nc2ccccc21 | -3.13%
Cc1nn(C)cc1C(=O)Nc1cnn(C)c1C(N)=O | 5.15%
CCOc1ccccc1NC(=O)COc1cccc2c1OC(C)(C)C2 | 8.61%
CCOC(=O)C1(Cc2cc(-c3ccccc3F)no2)CCN(CC)CC1 | -12.6%
COc1cc(C(=O)Nc2ccc(-c3nc4cnccc4o3)cc2)cc(OC)c1OC | -3.38%
O=c1ccc(-c2nc(-c3cnccn3)no2)cn1Cc1ccccc1C(F)(F)F | 7.06%
Cc1oc(-c2ccccc2Cl)cc1C(=O)Nc1ccc(F)cc1 | -7.25%
Cn1c(=O)c2c(nc(N3CCN(C(=O)c4ccco4)CC3)n2CCSc2nc3ccccc3s2)n(C)c1=O | 0.301%
CN(CCc1ccccc1)c1nccc(N2CCN(C(=O)c3csc(-c4cccnc4)n3)CC2)n1 | 19.2%
O=C(COc1ccc2oc3c(c2c1)CCCC3)Nc1ccccn1 | 70.8% (active)
Cc1c(CN2CCOC(c3cncc(-c4ccccc4F)n3)C2)cnn1C (stereo unspecified) | -0.212%
Cc1ccc(C(=O)N2CCc3cc(-c4csc(NC(=O)CNc5ccccc5)n4)ccc32)cc1 | 32.4% (active)
CCOc1ccc2c(c1)c(=O)c(C(=O)c1ccccc1)cn2CC(=O)Nc1ccc(OC)cc1 | -0.53%
Cc1ccc(NS(=O)(=O)c2cc(C(=O)NCc3cccnc3)ccc2Cl)cc1 | 6.21%
O=C(NCCc1ccccc1)c1cc2c(s1)CS(=O)(=O)C2 | 6.74%
C[C@H](NC(=O)Cc1ccc(Cl)cc1)C(=O)N1CCC2(CC1)NCCc1[nH]cnc12 | 9.11%
